Gametocyte viability data for seven compounds are collected here from the supplement of paper PMC12297408.

Counter-ions that a name gives are not always drawn. A number with no mark means an inactive call.

The first test deals with Plasmodium falciparum NF54/iGP1_RE9H ulg8 stage V gametocytes. The test is described as follows: gametocyte viability (luciferase signal relative to DMSO control) (% of DMSO control); higher = less gametocytocidal activity, active = 50 or less. The settings on record: concentration: 1 µM; exposure time: 72 h. The procedure: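 Synchronous P. falciparum NF54/iGP1_RE9H ulg8 mature stage V gametocytes (day 12) were exposed to Cayman Epigenetics Screening Library compounds at 10 µM or 1 µM for 72 h at 37 °C. Viability was read as RE9H luciferase bioluminescence, normalised to DMSO plate controls (100%); 50 µM methylene blue was the positive control.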
As to `Cc1sc2c(c1C)C(c1ccc(Cl)cc1)=N[C@@H](CC(N)=O)c1nnc(C)n1-2`, the gametocyte viability is 90.9.
As to `CC1=CC(=O)c2c(O)cccc2C1=O` [Plumbagin], the gametocyte viability is 71.2.
As for `N[C@@H]1C[C@H]1c1ccccc1` [Tranylcypromine (hydrochloride)], the gametocyte viability was 91.7.
For the compound `C[S+]([O-])CCCCN=C=S` (centres undefined) [Sulforaphane], the gametocyte viability was 99.8.
Regarding `COc1cc(C(=O)N2CC[C@@H](O)[C@@H](N)C2)cc2nc(-c3cc4ccccc4n3CC3CC3)n(C)c12` [GSK484 (hydrochloride)], the gametocyte viability was 94.7.
For the compound `CN(C)NC(=O)CCC(=O)O` [Daminozide], the gametocyte viability was 95.2.
Regarding `Cc1sc2c(c1C)C(c1ccc(Cl)cc1)=NC(CC(=O)O)c1nnc(C)n1-2` (single isomer, unassigned; (+)) [(+)-JQ1 (free acid)], the gametocyte viability is 85.8.

The same test, now with this note: concentration: 10 µM; exposure time: 72 h.
Consider `Cc1sc2c(c1C)C(c1ccc(Cl)cc1)=N[C@@H](CC(N)=O)c1nnc(C)n1-2`, for which the gametocyte viability was 93.5.
As for `CC1=CC(=O)c2c(O)cccc2C1=O` [Plumbagin], the gametocyte viability is 16.7 (active).
As for `N[C@@H]1C[C@H]1c1ccccc1` [Tranylcypromine (hydrochloride)], the gametocyte viability was 91.4.
With `C[S+]([O-])CCCCN=C=S` (centres undefined) [Sulforaphane], the gametocyte viability was 96.2.
As for `COc1cc(C(=O)N2CC[C@@H](O)[C@@H](N)C2)cc2nc(-c3cc4ccccc4n3CC3CC3)n(C)c12` [GSK484 (hydrochloride)], the gametocyte viability was 41.8 (active).
Take `CN(C)NC(=O)CCC(=O)O` [Daminozide]: the gametocyte viability was 88.8.
For `Cc1sc2c(c1C)C(c1ccc(Cl)cc1)=NC(CC(=O)O)c1nnc(C)n1-2` (single isomer, unassigned; (+)) [(+)-JQ1 (free acid)], the gametocyte viability was 88.2.
